Results: PubChem BioAssay (NCATS)
Records with an inconclusive call do not appear. Calls of active or inactive are those of the source. The call rests on the fitted dose curve; in most records, active means well fitted curve in the direction sought with a large enough effect; inconclusive means small, poorly fitted or top-dose-only effect, or another doubt; inactive means no such curve, though single readings can be large; an effect the other way counts as inactive or inconclusive.

Legend:
[1] = NS1 protein of Zika virus - qHTS assay to identify small molecule inhibitors in human HEK 293 cells (AID 1347053); further: nearly all actives have a fitted effect of over 55% in size
Outline: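 HEK 293 cells pretreated with compound for 1 h, then infected with ZIKV MR766 (MOI 0.5) for 24 h at 37 C. NS1 detected by TR-FRET with two anti-NS1 antibodies; normalized to uninfected (0%) and infected (100%) wells.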

[2] = qHTS of pediatric cancer cell lines to identify multiple opportunities for drug repurposing: Primary screen for TC32 cells (AID 1347089); further: nearly all actives have a fitted effect of over 60% in size
Outline: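 Measured quantity: luminescence from CellTiter-Glo, reflecting metabolically active TC32 cells following 48 h of compound. Curves came straight from multi-point titrations, with 8 or 11 points in primary and 11 in confirmatory screening.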

[3] = qHTS of pediatric cancer cell lines to identify multiple opportunities for drug repurposing: Primary screen for SJ-GBM2 cells (AID 1347091)
Outline: (§1)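 Cell viability, CellTiter-Glo luminescence; 500-1,000 cells/well, 8- or 11-point titration, 48 h compound exposure at 37 degrees C, 5% CO2. Controls: DMSO neutral, bortezomib 2.3 µM final as positive.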

[4] = qHTS of pediatric cancer cell lines to identify multiple opportunities for drug repurposing: Primary screen for A673 cells (AID 1347092); further: nearly all actives have a fitted effect of over 45% in size
Outline: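 Cells are plated, rested 5 h, dosed by pintool, incubated 48 h, then lysed with CellTiter-Glo and read by luminescence. DMSO is the neutral control; bortezomib at 2.3 uM final is the positive control.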

[5] = qHTS of pediatric cancer cell lines to identify multiple opportunities for drug repurposing: Primary screen for SK-N-MC cells (AID 1347093)
Outline: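 Metabolically active cells were quantified by ATP-dependent luminescence (CellTiter-Glo, 15 min at room temperature) following 48 h treatment. Cells had been plated at 500-1,000 per well and settled for 5 h beforehand.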

[6] = qHTS of pediatric cancer cell lines to identify multiple opportunities for drug repurposing: Primary screen for BT-37 cells (AID 1347094)
Outline: (§2)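 Cells seeded at 500-1,000 cells/well in growth media, rested 5 hours at 37 degrees C, 5% CO2, then dosed; MIPE compounds at 11-point (from 0.78 nM) and NPC at 8-point (from 0.59 nM) final concentrations. Viability by CellTiter-Glo luminescence after 48 hours.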

[7] = qHTS of pediatric cancer cell lines to identify multiple opportunities for drug repurposing: Primary screen for NB-EBc1 cells (AID 1347095)
Outline: as §2

[8] = qHTS of pediatric cancer cell lines to identify multiple opportunities for drug repurposing: Primary screen for U-2 OS cells (AID 1347096); further: nearly all actives have a fitted effect of over 50% in size
Outline: (§3)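 Cells (500-1,000/well) rested 5 h, then received compounds for 48 h; metabolically active cells were measured by CellTiter-Glo luminescence. Final concentrations spanned up to 46 µM (MIPE, 11-point) or 0.59 nM-46 µM (NPC, 8-point) in primary screens, 11-point in follow-ups.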

[9] = qHTS of pediatric cancer cell lines to identify multiple opportunities for drug repurposing: Primary screen for Saos-2 cells (AID 1347097); further: nearly all actives have a fitted effect of over 40% in size
Outline: as §2

[10] = qHTS of pediatric cancer cell lines to identify multiple opportunities for drug repurposing: Primary screen for NB1643 cells (AID 1347099); further: nearly all actives have a fitted effect of over 50% in size
Outline: as §2

[11] = qHTS of pediatric cancer cell lines to identify multiple opportunities for drug repurposing: Primary screen for LAN-5 cells (AID 1347100)
Outline: as §3

[12] = qHTS of pediatric cancer cell lines to identify multiple opportunities for drug repurposing: Primary screen for BT-12 cells (AID 1347101); further: nearly all actives have a fitted effect of over 25% in size
Outline: as §3

[13] = qHTS of pediatric cancer cell lines to identify multiple opportunities for drug repurposing: Primary screen for DAOY cells (AID 1347090); further: nearly all actives have a fitted effect of over 55% in size
Outline: as §1

[14] = qHTS of pediatric cancer cell lines to identify multiple opportunities for drug repurposing: Primary screen for SK-N-SH cells (AID 1347098); further: nearly all actives have a fitted effect of over 65% in size
Outline: as §3

[15] = qHTS of pediatric cancer cell lines to identify multiple opportunities for drug repurposing: Primary screen for Rh18 cells (AID 1347102); further: nearly all actives have a fitted effect of over 65% in size
Outline: as §3

Measured: Potency
Potency means the concentration at half of the fitted maximal effect.

COc1ccc(S(=O)(=O)Nc2cc(-c3c(O)ccc4ccccc34)c(O)c3ccccc23)cc1
inactive: [1] | [2] | [8]
active: [3] 18700 nM | [4] 7430 nM | [5] 3320 nM | [6] 24300 nM | [7] 8330 nM | [9] 4690 nM | [10] 18700 nM | [11] 7430 nM | [12] 30600 nM

COc1cccc2c1C(=O)c1c(O)c3c(c(O)c1C2=O)C[C@@](O)(C(=O)CO)C[C@@H]3O[C@H]1C[C@H](N)[C@@H](O)[C@H](C)O1
active: [13] 1870 nM | [3] 264 nM | [4] 372 nM | [5] 235 nM | [6] 193 nM | [7] 118 nM | [9] 2350 nM | [14] 429 nM | [10] 662 nM | [11] 118 nM | [12] 685 nM | [15] 469 nM

COc1cccc2c1C(=O)c1c(O)c3c(c(O)c1C2=O)C[C@@](O)(C(C)=O)C[C@H]3O[C@H]1C[C@H](N)[C@H](O)[C@H](C)O1
active: [2] 234 nM | [13] 187 nM | [3] 66.2 nM | [4] 46.9 nM | [5] 46.9 nM | [6] 27.3 nM | [8] 118 nM | [9] 264 nM | [14] 121 nM | [12] 76.9 nM

CC1=C(C(=O)Nc2cc3cn[nH]c3cc2F)C(c2ccc(Cl)cc2F)N=C(c2ccnc(Cl)c2)N1 (stereo not drawn)
active: [3] 5900 nM | [5] 11800 nM | [6] 24300 nM | [7] 10500 nM | [9] 5900 nM | [14] 19200 nM | [11] 9350 nM
inactive: [1] | [13] | [8]

CC(=CC(=O)Nc1ccccc1C(=O)O)c1ccc2ccccc2c1
active: [1] 14800 nM | [5] 8330 nM
inactive: [2] | [3] | [8] | [11] | [12] | [15]

CC(=O)OCC(=O)[C@@]1(O)CC[C@H]2[C@@H]3CCC4=CC(=O)CC[C@]4(C)[C@@H]3C(=O)C[C@@]21C
not listed: [2]
inactive: all other assays above

C[N+](C)([O-])CCNc1ccc(NCC[N+](C)(C)[O-])c2c1C(=O)c1c(O)ccc(O)c1C2=O
inactive: [1] | [13] | [3] | [6] | [8] | [9] | [12] | [15]
active: [2] 5230 nM

O=C(O)c1ccc(Nc2ncc3c(n2)-c2ccc(Cl)cc2C(c2c(F)cccc2F)=NC3)cc1
inactive: [1] | [8] | [12]
active: [4] 4690 nM | [5] 662 nM | [7] 66.2 nM | [11] 29.6 nM

COc1cc(C(=O)NC2CCN(C)CC2)ccc1Nc1ncc2c(n1)N(C1CCCC1)CCC(=O)N2C(C)C
active: [3] 2350 nM | [4] 2960 nM | [5] 1180 nM | [6] 2430 nM | [14] 6070 nM | [10] 3720 nM | [11] 1180 nM | [12] 21700 nM | [15] 18700 nM
inactive: [8]

CO[C@@H]1[C@@H](O)[C@H](O)[C@@H](n2c3c(Cl)cccc3c3c4c(c5c6cccc(Cl)c6[nH]c5c32)C(=O)NC4=O)O[C@@H]1CO
active: [1] 118 nM | [2] 294 nM | [13] 469 nM | [4] 235 nM | [5] 66.2 nM | [6] 273 nM | [7] 93.5 nM | [8] 4690 nM | [14] 1210 nM | [10] 418 nM | [11] 118 nM | [12] 1370 nM | [15] 2090 nM

Oc1ccc(-c2ccc(-c3cc(Nc4cccc(CNC5CC5)c4)n[nH]3)cc2)c(O)c1
inactive: [10]
active: [1] 1180 nM | [13] 14800 nM | [4] 935 nM | [5] 372 nM | [6] 5440 nM | [7] 2960 nM | [8] 5900 nM | [9] 5900 nM | [12] 7690 nM

C=CC[C@@H]1C=C(C)C[C@H](C)C[C@H](OC)[C@H]2O[C@@](O)(C(=O)C(=O)N3CCCC[C@H]3C(=O)O[C@H](C(C)=C[C@@H]3CC[C@H](O)[C@H](OC)C3)[C@@H](C)[C@@H](O)CC1=O)[C@@H](C)C[C@@H]2OC
inactive: [2] | [13] | [4] | [7] | [8]
active: [5] 8330 nM | [9] 1870 nM | [14] 6070 nM
